Assay results reported in the supplement of paper PMC8728848.
The sample as a whole holds a higher share of the strongest signals than the screen did.

Legend:
Experiment in all cases: glycan array binding signal (z-score within array); higher = stronger binding
Conditions in all cases: glycan notation: IUPAC condensed, linker removed
[1] = molecular target: Fuc(a1-2)Gal
Method in brief: (§1)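 Glycan array data came from 3228 arrays in the Consortium for Functional Glycomics database, and only arrays with an available protein sequence were kept. Glycan names were put into IUPAC-condensed notation, and columns mapping to the same glycan were averaged. The binding signal is a within-array Z-score, averaged across arrays of one protein sequence run at different concentrations or buffers and across linkers. A negative Z-score can be read as non-binding.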

[2] = molecular target: Fuc(a1-2)Gal(b1-3)GlcNAc6S
Method in brief: as §1

[3] = molecular target: Fuc(a1-2)Gal6S(b1-3)GlcNAc
Method in brief: as §1

[4] = molecular target: Fuc(a1-2)[Gal(a1-3)]Gal(b1-3)GlcNAc
Method in brief: as §1

[5] = molecular target: Fuc(a1-2)[Gal(a1-3)]Gal(b1-3)GlcNAc(b1-3)GalNAc
Method in brief: as §1

[6] = molecular target: Fuc(a1-2)[Gal(a1-3)]Gal(b1-4)[Fuc(a1-3)]Glc
Method in brief: as §1

[7] = molecular target: Fuc(a1-2)[GalNAc(a1-3)]Gal(b1-4)GlcNAc(b1-2)Man(a1-3)[GalNAc(a1-3)[Fuc(a1-2)]Gal(b1-4)GlcNAc(b1-2)Man(a1-6)]Man(b1-4)GlcNAc(b1-4)GlcNAc
Method in brief: as §1

[8] = molecular target: Fuc(a1-3)[Gal(b1-4)]GlcNAc(b1-2)Man(a1-3)[Fuc(a1-3)[Gal(b1-4)]GlcNAc(b1-2)Man(a1-6)]Man(b1-4)GlcNAc(b1-4)[Fuc(a1-6)]GlcNAc
Method in brief: as §1

[9] = molecular target: Fuc(a1-3)[Gal3S(b1-4)]Glc6S
Method in brief: as §1

[10] = molecular target: Fuc(a1-4)GlcNAc
Method in brief: as §1

[11] = molecular target: Gal(a1-4)Gal(b1-4)GlcNAc
Method in brief: as §1

[12] = molecular target: Gal(a1-4)Gal(b1-4)GlcNAc(b1-3)Gal(b1-4)Glc
Method in brief: as §1

[13] = molecular target: Gal(b1-3)GlcNAc(b1-3)Gal(b1-4)GlcNAc(b1-3)Gal(b1-4)GlcNAc(b1-2)[Gal(b1-3)GlcNAc(b1-3)Gal(b1-4)GlcNAc(b1-3)Gal(b1-4)GlcNAc(b1-6)]Man(a1-6)[Gal(b1-3)GlcNAc(b1-3)Gal(b1-4)GlcNAc(b1-3)Gal(b1-4)GlcNAc(b1-2)Man(a1-3)]Man(b1-4)GlcNAc(b1-4)[Fuc(a1-6)]GlcNAc
Method in brief: as §1

[14] = molecular target: Gal(b1-3)GlcNAc(b1-3)Gal(b1-4)[Fuc(a1-3)]GlcNAc(b1-6)[Gal(b1-3)GlcNAc(b1-3)]Gal(b1-4)Glc
Method in brief: as §1

[15] = molecular target: Gal(b1-3)GlcNAc(b1-6)Gal(b1-4)GlcNAc
Method in brief: as §1

[16] = molecular target: Gal(b1-3)[GlcNAc(b1-6)]GalNAc
Method in brief: as §1

[17] = molecular target: Gal(b1-3)[Neu5Ac(a2-6)]GlcNAc(b1-6)Gal(b1-4)Glc
Method in brief: as §1

[18] = molecular target: Gal(b1-4)GlcNAc(b1-2)Man(a1-3)[Gal(b1-4)GlcNAc(b1-2)Man(a1-6)]Man(b1-4)GlcNAc(b1-4)GlcNAc
Method in brief: as §1

[19] = molecular target: Gal(b1-4)GlcNAc(b1-2)Man(a1-6)[GlcNAc(b1-2)Man(a1-3)]Man(b1-4)GlcNAc(b1-4)GlcNAc
Method in brief: as §1

[20] = molecular target: Gal(b1-4)GlcNAc(b1-3)Gal(b1-4)GlcNAc(b1-2)[Gal(b1-4)GlcNAc(b1-3)Gal(b1-4)GlcNAc(b1-6)]Man(a1-6)[Gal(b1-4)GlcNAc(b1-3)Gal(b1-4)GlcNAc(b1-2)Man(a1-3)]Man(b1-4)GlcNAc(b1-4)GlcNAc
Method in brief: as §1

[21] = molecular target: Gal(b1-4)GlcNAc(b1-3)Gal(b1-4)GlcNAc(b1-3)Gal(b1-4)GlcNAc(b1-3)Gal(b1-4)GlcNAc(b1-2)Man(a1-3)[Gal(b1-4)GlcNAc(b1-3)Gal(b1-4)GlcNAc(b1-3)Gal(b1-4)GlcNAc(b1-3)Gal(b1-4)GlcNAc(b1-2)Man(a1-6)]Man(b1-4)GlcNAc(b1-4)GlcNAc
Method in brief: as §1

[22] = molecular target: Gal(b1-4)GlcNAc(b1-3)Gal(b1-4)GlcNAc(b1-3)Gal(b1-4)GlcNAc(b1-3)Gal(b1-4)GlcNAc(b1-2)Man(a1-3)[Gal(b1-4)GlcNAc(b1-3)Gal(b1-4)GlcNAc(b1-3)Gal(b1-4)GlcNAc(b1-3)Gal(b1-4)GlcNAc(b1-2)Man(a1-6)]Man(b1-4)GlcNAc(b1-4)[Fuc(a1-6)]GlcNAc
Method in brief: as §1

[23] = molecular target: Gal3S(b1-3)[Fuc(a1-4)]GlcNAc
Method in brief: as §1

[24] = molecular target: Gal3S(b1-4)[Fuc(a1-3)]GlcNAc6S
Method in brief: as §1

[25] = molecular target: Gal4S(b1-4)GlcNAc
Method in brief: as §1

[26] = molecular target: Gal6S(b1-3)GlcNAc6S
Method in brief: as §1

[27] = molecular target: Gal6S(b1-4)Glc
Method in brief: as §1

[28] = molecular target: Gal6S(b1-4)GlcNAc6S
Method in brief: as §1

[29] = molecular target: GalNAc(b1-3)Gal
Method in brief: as §1

[30] = molecular target: GalNAc(b1-3)Gal(a1-6)Gal(b1-4)Glc
Method in brief: as §1

[31] = molecular target: Glc(a1-6)Glc(a1-6)Glc
Method in brief: as §1

[32] = molecular target: GlcNAc(a1-4)Gal(b1-4)GalNAc
Method in brief: as §1

[33] = molecular target: GlcNAc(b1-2)Man(a1-3)[GlcNAc(b1-2)Man(a1-6)]Man(b1-4)GlcNAc(b1-4)GlcNAc
Method in brief: as §1

[34] = molecular target: GlcNAc(b1-2)Man(a1-3)[GlcNAc(b1-4)][GlcNAc(b1-2)Man(a1-6)]Man(b1-4)GlcNAc(b1-4)GlcNAc
Method in brief: as §1

[35] = molecular target: GlcNAc(b1-2)Man(a1-3)[GlcNAc(b1-4)][GlcNAc(b1-2)Man(a1-6)]Man(b1-4)GlcNAc(b1-4)[Fuc(a1-6)]GlcNAc
Method in brief: as §1

[36] = molecular target: GlcNAc(b1-2)[GlcNAc(b1-4)]Man(a1-3)[GlcNAc(b1-2)Man(a1-6)]Man(b1-4)GlcNAc(b1-4)GlcNAc
Method in brief: as §1

[37] = molecular target: GlcNAc(b1-2)[GlcNAc(b1-6)]Man(a1-6)[GlcNAc(b1-2)Man(a1-3)]Man(b1-4)GlcNAc(b1-4)GlcNAc
Method in brief: as §1

[38] = molecular target: GlcNAc(b1-2)[GlcNAc(b1-6)]Man(a1-6)[GlcNAc(b1-2)Man(a1-3)]Man(b1-4)GlcNAc(b1-4)[Fuc(a1-6)]GlcNAc
Method in brief: as §1

[39] = molecular target: GlcNAc(b1-3)Gal(b1-4)Glc
Method in brief: as §1

[40] = molecular target: GlcNAc(b1-3)Gal(b1-4)GlcNAc(b1-3)[GlcNAc(b1-3)Gal(b1-4)GlcNAc(b1-3)]GalNAc
Method in brief: as §1

[41] = molecular target: Kdn(a2-6)Gal(b1-4)GlcNAc
Method in brief: as §1

[42] = molecular target: Neu5Ac(a2-3)Gal(b1-3)GalNAc(b1-4)[Neu5Ac(a2-3)]Gal(b1-4)Glc
Method in brief: as §1

[43] = molecular target: Neu5Ac(a2-3)Gal(b1-3)[Fuc(a1-4)]GlcNAc
Method in brief: as §1

[44] = molecular target: Neu5Ac(a2-3)Gal(b1-4)GlcNAc(b1-2)Man(a1-3)[GlcNAc(b1-4)][Neu5Ac(a2-3)Gal(b1-4)GlcNAc(b1-2)Man(a1-6)]Man(b1-4)GlcNAc(b1-4)GlcNAc
Method in brief: as §1

[45] = molecular target: Neu5Ac(a2-3)Gal(b1-4)[Fuc(a1-3)]GlcNAc(b1-3)GalNAc
Method in brief: as §1

[46] = molecular target: Neu5Ac(a2-3)GalNAc(b1-4)GlcNAc
Method in brief: as §1

[47] = molecular target: Neu5Ac(a2-6)Gal(b1-4)GlcNAc(b1-2)Man(a1-3)[GlcNAc(b1-2)Man(a1-6)]Man(b1-4)GlcNAc(b1-4)GlcNAc
Method in brief: as §1

[48] = molecular target: Neu5Ac(a2-6)Gal(b1-4)GlcNAc(b1-2)Man(a1-6)[GlcNAc(b1-2)Man(a1-3)]Man(b1-4)GlcNAc(b1-4)GlcNAc
Method in brief: as §1

[49] = molecular target: Neu5Ac(a2-6)Gal(b1-4)GlcNAc(b1-2)[Neu5Ac(a2-6)Gal(b1-4)GlcNAc(b1-4)]Man(a1-3)[GlcNAc(b1-4)][Neu5Ac(a2-6)Gal(b1-4)GlcNAc(b1-2)[Neu5Ac(a2-6)Gal(b1-4)GlcNAc(b1-6)]Man(a1-6)]Man(b1-4)GlcNAc(b1-4)GlcNAc
Method in brief: as §1

[50] = molecular target: Neu5Ac(a2-6)Gal(b1-4)GlcNAc(b1-6)[Gal(b1-3)]GalNAc
Method in brief: as §1

[51] = molecular target: Neu5Ac(a2-8)Neu5Ac(a2-8)Neu5Ac(a2-3)Gal(b1-4)Glc
Method in brief: as §1

[52] = molecular target: Neu5Ac(b2-6)GalNAc
Method in brief: as §1

B1: LSECtin (Homo sapiens), Q6UXB4 (protein)
chain: MDTTRYSKWGGSSEEVPGGPWGRWVHWSRRPLFLALAVLVTTVLWAVILSILLSKASTERAALLDGHDLLRTNASKQTAALGALKEEVGDCHSCCSGTQAQLQTTRAELGEAQAKLMEQESALRELRERVTQGLAEAGRGREDVRTELFRALEAVRLQNNSCEPCPTSWLSFEGSCYFFSVPKTTWAAAQDHCADASAHLVIVGGLDEQGFLTRNTRGRGYWLGLRAVRHLGKVQGYQWVDGVSLSFSHWNQGEPNDAWGRENCVMMLHTGLWNDAPCDSEKDGWICEKRHNC
glycan array binding signal (z-score) [1]: -0.224 | glycan array binding signal (z-score) [2]: -0.125 | glycan array binding signal (z-score) [3]: -0.129 | glycan array binding signal (z-score) [4]: -0.157 | glycan array binding signal (z-score) [5]: -0.129 | glycan array binding signal (z-score) [6]: -0.135 | glycan array binding signal (z-score) [7]: 2.77 | glycan array binding signal (z-score) [8]: -0.124 | glycan array binding signal (z-score) [9]: 4.05 | glycan array binding signal (z-score) [10]: -0.206 | glycan array binding signal (z-score) [11]: 0.114 | glycan array binding signal (z-score) [12]: -0.084 | glycan array binding signal (z-score) [13]: -0.127 | glycan array binding signal (z-score) [14]: -0.13 | glycan array binding signal (z-score) [15]: -0.137 | glycan array binding signal (z-score) [16]: 0.004 | glycan array binding signal (z-score) [17]: -0.085 | glycan array binding signal (z-score) [18]: -0.21 | glycan array binding signal (z-score) [19]: 5.9 | glycan array binding signal (z-score) [20]: -0.139 | glycan array binding signal (z-score) [21]: -0.133 | glycan array binding signal (z-score) [22]: -0.123 | glycan array binding signal (z-score) [23]: -0.158 | glycan array binding signal (z-score) [24]: -0.133 | glycan array binding signal (z-score) [25]: -0.143 | glycan array binding signal (z-score) [26]: -0.136 | glycan array binding signal (z-score) [27]: -0.141 | glycan array binding signal (z-score) [28]: -0.109 | glycan array binding signal (z-score) [29]: -0.182 | glycan array binding signal (z-score) [30]: -0.134 | glycan array binding signal (z-score) [31]: -0.232 | glycan array binding signal (z-score) [32]: 3.23 | glycan array binding signal (z-score) [33]: 6.75 | glycan array binding signal (z-score) [34]: 6.57 | glycan array binding signal (z-score) [35]: 6.3 | glycan array binding signal (z-score) [36]: 3.06 | glycan array binding signal (z-score) [37]: 7.17 | glycan array binding signal (z-score) [38]: 9.94 | glycan array binding signal (z-score) [39]: -0.109 | glycan array binding signal (z-score) [40]: -0.126 | glycan array binding signal (z-score) [41]: -0.149 | glycan array binding signal (z-score) [42]: -0.231 | glycan array binding signal (z-score) [43]: -0.079 | glycan array binding signal (z-score) [44]: -0.14 | glycan array binding signal (z-score) [45]: 4.08 | glycan array binding signal (z-score) [46]: -0.22 | glycan array binding signal (z-score) [47]: 0.942 | glycan array binding signal (z-score) [48]: 5.06 | glycan array binding signal (z-score) [49]: -0.133 | glycan array binding signal (z-score) [50]: -0.137 | glycan array binding signal (z-score) [51]: -0.117 | glycan array binding signal (z-score) [52]: -0.124
